Screens deposited in PubChem BioAssay by National Center for Advancing Translational Sciences (NCATS).
In the library only some 10% were active in any assay of this set; here they are far more common.
NPR1 antag = human Npr1 receptor antagonism. HEK293 hNpr1 GloSensor cGMP, ANP-stimulated luminescence. Potency, µM (top dose mostly 46.3 µM), most hits filed as inhibitors. 76,000 tested, 1.6% active; calls by dose curve; also: nearly all actives have a fitted effect of over 60% in size
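HEK293 cells stably expressing human Npr1 and cGMP GloSensor pGS-40F, loaded 2 h with 2% GloSensor reagent, given compound 30 min at room temperature. Luminescence read before and 20 min after 0.1 nM hNppA.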
GPT2 inh = GPT2 alanine aminotransferase inhibition | 100,000 tested, 0.25% active | AID 1671188 | Recombinant GPT2, coupled pyruvate oxidase/HRP Amplex Red fluorescence | Potency, µM (highest dose often 57.7 µM), most hits filed as inhibitors; also: nearly all actives have a fitted effect of over 60% in size
Target sequence (Q8TD30 whole entry, looked up): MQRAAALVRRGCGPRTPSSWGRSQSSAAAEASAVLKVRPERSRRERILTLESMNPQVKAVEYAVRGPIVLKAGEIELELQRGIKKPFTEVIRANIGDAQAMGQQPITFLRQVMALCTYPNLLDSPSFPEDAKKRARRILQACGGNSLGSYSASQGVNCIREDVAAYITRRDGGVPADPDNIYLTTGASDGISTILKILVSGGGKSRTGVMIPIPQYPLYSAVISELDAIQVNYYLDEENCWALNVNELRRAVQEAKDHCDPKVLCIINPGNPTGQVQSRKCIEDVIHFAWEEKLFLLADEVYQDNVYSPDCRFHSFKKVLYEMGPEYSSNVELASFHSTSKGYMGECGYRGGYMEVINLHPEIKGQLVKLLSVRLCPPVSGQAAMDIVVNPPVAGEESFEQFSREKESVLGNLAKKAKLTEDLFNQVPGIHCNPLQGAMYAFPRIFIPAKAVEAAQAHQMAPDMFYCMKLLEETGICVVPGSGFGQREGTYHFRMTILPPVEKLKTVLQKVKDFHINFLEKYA
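Recombinant GPT2 (10ng/uL) with 250uM a-KG and 2mM L-alanine, 30 min at room temperature, in HEPES pH 7.5 buffer. Pyruvate detected by pyruvate oxidase/HRP/Amplex Red fluorescence after 30 min in the dark; AOA (50uM) as positive control.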
HEK cytotox = cytotoxic compounds in HEK 293 cells. HEK 293 viability, ATP luminescence (CellTiter-Glo), 48-72 h. Potency, µM (highest dose often 115 µM), most hits filed as inhibitors. 94,000 tested, 6.6% active; also: nearly all actives have a fitted effect of over 60% in size
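CellTiter-Glo luminescence (cellular ATP) was read after 48 or 72 hr of compound exposure at 37 degree Celsius. Cells were HEK 293 plated at 250 cells/well.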
NIH3T3 tox = kills NIH 3T3 cells; NIH 3T3 viability, CellTiter-Glo ATP luminescence, 48-72 h; Potency, µM (highest dose often 96.7 µM), usual class: inhibitors; 94,000 tested, 4.3% active; AID 1345082; also: nearly all actives have a fitted effect of over 55% in size
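Viability of NIH 3T3 cells after 48 or 72 hr compound treatment at 37 °C was assessed by CellTiter-Glo, with luminescence imaged following a 10 min room-temperature step.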
FLuc inh = Photinus pyralis luciferase inhibition. P08659. purified P. pyralis luciferase, luminescence, biochemical. Potency, µM (titrated, usually from 115 µM), actives largely listed as inhibitors. 76,000 tested, 2.5% active. AID 1347043; also: nearly all actives have a fitted effect of over 65% in size
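Luminescence read by CCD imager after adding enzyme (10nM final) to wells holding compound, titrated in qHTS. Substrates 10uM each D-luciferin and ATP; buffer 50mM Tris acetate pH 7.5, 10mM Mg acetate, Tween-20, BSA.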
Hits are given with their value. Unless noted, calls follow the shape of the dose curve; as a rule, active = well fitted curve in the direction sought with a large enough effect; inconclusive = small, poorly fitted or top-dose-only effect, or another doubt; inactive = no such curve, though single readings can be large; an effect the other way counts as inactive or inconclusive.

For CSc1cccc(NC(=O)Cn2c(-c3ccc(F)cc3)nc(C)c(CCO)c2=O)c1 the results were NPR1 antag inactive, GPT2 inh inactive, HEK cytotox 32µM, NIH3T3 tox inconclusive and FLuc inh inactive.
Screening O=C(NC1CCN(c2nccc(Nc3ccccc3F)n2)CC1)c1ccc(C(F)(F)F)cc1 returned GPT2 inh inactive, HEK cytotox 25.1µM and NIH3T3 tox 35.5µM.
For COc1ccccc1-c1cccc(CN2CCCC(C(=O)N3CCN(Cc4ccccc4)CC3)C2)c1 (stereo unspecified) the results were GPT2 inh inactive, HEK cytotox 40µM and NIH3T3 tox 35µM.
CCN1C(=O)CCC2(C(=O)NCCN(C)C3CCCCC3)CCCC=C12 (stereo unspecified) was read as NPR1 antag inactive, GPT2 inh inactive, HEK cytotox 45µM, NIH3T3 tox inconclusive and FLuc inh inactive.
Screening CC1=C[C@@H](CNC(=O)c2cnccn2)[C@H](C(C)C)C[C@H]1Cc1nnc(-c2ccccc2F)o1 returned NPR1 antag inactive, GPT2 inh inactive, HEK cytotox 35µM, NIH3T3 tox inconclusive and FLuc inh inactive.
`COc1cccc(NC(=O)Cn2c(N3CCC(C)CC3)nc(C)cc2=O)c1` gave NPR1 antag inconclusive, GPT2 inh inactive, HEK cytotox inconclusive, NIH3T3 tox inactive and FLuc inh inactive.
O=C1Nc2ccc(-c3ccc4c(c3)OCO4)cc2C(=O)N2CCN(C(=O)c3cccs3)C[C@@H]12 was read as NPR1 antag inactive, GPT2 inh inactive, HEK cytotox 32µM, NIH3T3 tox 35µM and FLuc inh inactive.
Screening COc1ccc(CN2Cc3[nH]nc(-c4ccccc4)c3CC2=O)cc1 returned NPR1 antag inactive, GPT2 inh inactive, HEK cytotox inactive, NIH3T3 tox inconclusive and FLuc inh inactive.
`O=C(NCc1cccc(C(F)(F)F)c1)C1CCCN(Cc2cccc(-c3ccsc3)c2)C1` (stereo unspecified) gave HEK cytotox 32µM and NIH3T3 tox 13µM.
`CC(C(=O)N1CC(Oc2ccc(-c3noc(-c4ccncc4)n3)cc2)C1)c1ccccc1` (stereo unspecified) gave GPT2 inh inactive, HEK cytotox inconclusive and NIH3T3 tox 25µM.
Screening COc1ccccc1-c1cccc(CN2CCCC(C(=O)N3CCN(C(C)=O)CC3)C2)c1 (stereo unspecified) returned GPT2 inh inactive, HEK cytotox inconclusive and NIH3T3 tox inactive.
`CN1C(=O)CC[C@]2(C(=O)N3CCCCC3)CCCC[C@@H]12` gave NPR1 antag inactive, GPT2 inh inactive, HEK cytotox inactive, NIH3T3 tox inactive and FLuc inh inactive.
COc1ccc(OC)c(CN2CCc3ncc(C(=O)Nc4ccccc4)n3CC2)c1 was read as NPR1 antag inactive, GPT2 inh inactive, HEK cytotox 112µM, NIH3T3 tox inconclusive and FLuc inh inactive.
`COc1ccc2c(c1)c(CN1CCCCCCN(C)C(=O)[C@@H]3CCC[C@@H]31)cn2C` gave NPR1 antag inactive, GPT2 inh inactive, HEK cytotox 35µM, NIH3T3 tox 28µM and FLuc inh inactive.
Screening O=C1Cc2c(-c3cc4ccccc4o3)n[nH]c2CN1Cc1ccccc1 returned NPR1 antag inactive, GPT2 inh inactive, HEK cytotox inconclusive, NIH3T3 tox inconclusive and FLuc inh inactive.
`COc1cc([C@H]2OC[C@]3(OC(C)=O)[C@@H](c4ccc(O[C@@H]5O[C@H](CO)[C@@H](O)[C@H](O)[C@H]5O)c(OC)c4)OC[C@H]23)ccc1O` gave GPT2 inh inactive.
For O=C(Nc1ccc(Oc2ccccc2)cc1)O[C@@H]1CO[C@H]2[C@@H]1OC[C@@H]2Nc1nccc(-c2cccs2)n1 the results were NPR1 antag inactive, GPT2 inh inactive, HEK cytotox inactive, NIH3T3 tox inactive and FLuc inh inactive.
Screening COc1ccccc1N1CCN(C(=O)Cn2cccc2-c2nc(-c3ccc(F)cc3)no2)CC1 returned NPR1 antag inactive, GPT2 inh inactive, HEK cytotox 40µM, NIH3T3 tox inconclusive and FLuc inh inactive.
